Screening data (PubChem BioAssay)
Most compounds without a hit are left out; they make up all but 8.7% or so of the library.
Vaccinia mCherry = vaccinia inhibition (mCherry reporter); Vaccinia virus mCherry reporter infection, fluorescence; Potency, µM (top dose mostly 36.5 µM), for the others: top-dose activity change, negative = inhibition, most hits filed as inhibitors; 310,000 compounds, 0.63% hits; AID 720579; calls by dose curve; tested in A549 cells; also: nearly all actives have a fitted effect of over 35% in size
Pf growth 96h = P. falciparum growth inhibition at 96 hour, primary screen for plastid delayed-death inhibitors; 320,000 compounds, 6.9% hits; Potency, µM (series often up to 28.7 µM), inactives show top-dose activity change, negative = inhibition, actives largely listed as inhibitors; P. falciparum luciferase reporter growth, 96 h
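P. falciparum expressing integrated firefly luciferase grown in erythrocytes (2% hematocrit, 0.05% parasitemia final) with compounds for 96 hours at 37 C, 5% CO2. Growth inhibition read as loss of luminescence after adding luciferase detection reagent.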
Pf growth 48h = P. falciparum growth inhibition at 48 hours (one generation); P. falciparum luciferase growth in erythrocytes, 48 h; Potency, µM (doses to about 28.7 µM), inactives show at the top dose activity change, negative = inhibition, actives largely listed as inhibitors; 310,000 compounds, 5.9% hits
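Read-out is firefly luciferase luminescence from an integrated reporter in P. falciparum, so falling signal marks reduced parasite growth. Infected erythrocytes were at 2% hematocrit and 0.1% parasitemia (final) in Albumax-supplemented RPMI 1640.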
AMA1 RON2 block = inhibitors of Plasmodium falciparum AMA1-RON2 interaction. AlphaScreen AMA1-biotinylated RON2 peptide binding. Potency, µM (highest dose often 58.2 µM), for inactives: top-dose activity change, negative = inhibition, hits mostly inhibitors. 360,000 compounds, 0.2% hits. AID 720542;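 also: 0% = vehicle wells and -100% = peptide control; nearly all actives have a fitted effect of over 45% in size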
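AMA1 (3D7) with his tag at 25 nM final met compounds first, then biotinylated RON2 peptide at 25 nM; detection used donor plus acceptor beads, 10 µg/mL apiece, read by AlphaScreen after 30 min at room temperature.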
Vaccinia Venus = inhibitors of vaccinia virus (Venus reporter); Vaccinia virus Venus reporter expression, fluorescence; Potency, µM (top dose mostly 36.5 µM), for the others: top-dose activity change, negative = inhibition, usual class: inhibitors; 330,000 compounds, 0.46% hits; calls by dose curve; tested in A549 cells; also: nearly all actives have a fitted effect of over 30% in size
* = called active by the depositor; [ ] = remark or other dose. Unless noted, calls follow the shape of the dose curve; as a rule, active = well fitted curve in the direction sought with a large enough effect; inconclusive = small, poorly fitted or top-dose-only effect, or another doubt; inactive = no such curve, though single readings can be large; an effect the other way counts as inactive or inconclusive. Unless noted, % is scaled to controls: 0 for no effect and ±100 for the full control effect; potency is read from the fitted curve at half-maximal effect.

For CCOc1ccccc1C(=O)N[C@H](C(=O)OCc1cc([N+](=O)[O-])cc2c1OCOC2)C(C)C the results were Vaccinia mCherry inconclusive, Pf growth 96h inconclusive, Pf growth 48h 13µM*, AMA1 RON2 block inconclusive and Vaccinia Venus inconclusive.
`CCOc1ccc(N(C)S(=O)(=O)c2ccc(C)c(C(=O)OCC(=O)c3c[nH]c4ccccc34)c2)cc1` gave Vaccinia mCherry inactive, Pf growth 96h inconclusive, Pf growth 48h 13µM*, AMA1 RON2 block -1% and Vaccinia Venus -19%.
`CCCSc1nc2c(cnn2-c2ccccc2)c(=O)[nH]1` gave Vaccinia mCherry inactive, Pf growth 96h 68%, Pf growth 48h 16%, AMA1 RON2 block -10% and Vaccinia Venus -12%.
For COc1ccc(C(=O)NCC(=O)OCc2cc(=O)n3nc(C4CCCCC4)sc3n2)cc1 the results were Vaccinia mCherry 4% and Vaccinia Venus 8%.
For CCCCN(C(=O)CCC(=O)O)C1CC(=O)N(c2ccc(OCCC)cc2)C1=O (stereo not given) the results were Pf growth 96h 8%, Pf growth 48h 0%, AMA1 RON2 block 3% and Vaccinia Venus -11%.
For CC(=O)c1c(C)[nH]c(C(=O)Nc2ccc(Cl)c(S(=O)(=O)N(C)C)c2)c1C the results were Vaccinia mCherry -7%, Pf growth 96h inconclusive, Pf growth 48h inconclusive, AMA1 RON2 block -1% and Vaccinia Venus -13%.
`CCN(CC)C(=O)c1ccc(-c2ccccc2)cc1` gave Vaccinia mCherry -16%, Pf growth 96h inconclusive, Pf growth 48h inconclusive, AMA1 RON2 block -5% and Vaccinia Venus -20%.
Screening O=C(Nc1cnn(Cc2ccccc2)c1)c1nc2ncccn2n1 returned Pf growth 96h 2.6µM*, Pf growth 48h 84%, AMA1 RON2 block 0% and Vaccinia Venus -9%.
Screening CCN(CC)CCCNC(=S)N(Cc1cccnc1)Cc1cc2cc(C)ccc2[nH]c1=O returned Pf growth 96h 5.9µM*, Pf growth 48h 2.3µM* and AMA1 RON2 block -3%.
For CCCCC[C@]12Cc3cc(OC)c(OC)cc3C(O1)c1c(cc(C)n(-c3ccccc3)c1=O)O2 the results were Pf growth 96h 36%[5.75 µM] and Pf growth 48h inconclusive.
`CCCCn1c(=N)n(CC(O)COc2ccccc2)c2ccccc21` (stereo not given) gave Pf growth 96h inconclusive, Pf growth 48h 5.2µM*, AMA1 RON2 block 5% and Vaccinia Venus inconclusive.
`CCc1cc(Cn2nc(-c3ccccc3)cc2C(=O)NCCOC)on1` gave Vaccinia mCherry inactive, Pf growth 96h -12%, Pf growth 48h inconclusive, AMA1 RON2 block -1% and Vaccinia Venus -14%.
`Cc1nn(C)c(Cl)c1S(=O)(=O)N(Cc1ccco1)c1ncnc2nc[nH]c12` gave Vaccinia mCherry -1% and Vaccinia Venus -17%.
For O=c1c(C=NCCCn2ccnc2)c(-c2ccccc2)[nH]n1-c1nc2ccccc2s1 the results were Vaccinia mCherry -10%, Pf growth 48h 10µM*, AMA1 RON2 block 4% and Vaccinia Venus -7%.
Screening COc1cc(OC)c(N(C)S(=O)(=O)c2cccc(C(=O)Nc3nnc(C4CC4)s3)c2)cc1Cl returned Pf growth 96h inconclusive, Pf growth 48h 13µM* and AMA1 RON2 block 2%.
O=C1CCCC2=C1C(c1ccc(Cl)cc1)C1C(=O)c3ccccc3C1=N2 (stereo not given) was read as Vaccinia mCherry inconclusive, Pf growth 96h inconclusive, Pf growth 48h inconclusive, AMA1 RON2 block -28% and Vaccinia Venus inconclusive.
For CCc1cc2c(CN3CCN(CCO)CC3)cc(=O)oc2cc1O the results were Pf growth 96h inconclusive, Pf growth 48h 13µM* and AMA1 RON2 block 24%.
O=P(OC1CCCCC1)(OC1CCCCC1)C(O)c1c(Cl)cccc1Cl (stereo not given) was read as Pf growth 96h 5.2µM*, Pf growth 48h 10µM* and AMA1 RON2 block -5%.
For COc1ccc(NC(=O)CCN2CCN(CCO)CC2)c(OC)c1 the results were Vaccinia mCherry -2% and Vaccinia Venus 7%.
COc1ccc(-c2nnc3ccc(SCC(=O)Nc4nc5ccccc5s4)nn23)cc1OC was read as Vaccinia mCherry -9%, Pf growth 96h inconclusive, Pf growth 48h 8.3µM*, AMA1 RON2 block -8% and Vaccinia Venus -9%.
COP(=O)(OC)c1nc(-c2cccc3ccccc23)oc1NCc1ccccc1 was read as Vaccinia mCherry -13%, Pf growth 96h inconclusive, Pf growth 48h inconclusive, AMA1 RON2 block -11% and Vaccinia Venus -24%.
O=c1c2sc3ccccc3c2n(Cc2cccc(C(F)(F)F)c2)c(=O)n1-c1ccccc1 was read as Vaccinia mCherry 3% and Vaccinia Venus -8%.
For COc1cc2cc(C#N)c(SCC(=O)OC(C)C)nc2cc1OC the results were Vaccinia mCherry -9% and Vaccinia Venus -14%.
Cc1cccc(Cn2c(Sc3nc(C)cs3)nc3c2c(=O)[nH]c(=O)n3C)c1 was read as Pf growth 96h 1.7µM*, Pf growth 48h -21% and AMA1 RON2 block -1%.
Screening Cc1sc2ncnc(NCc3ccco3)c2c1C returned Vaccinia mCherry inactive, Pf growth 96h 9.3µM*, Pf growth 48h -5%, AMA1 RON2 block -7% and Vaccinia Venus -17%.
`CCn1cc(C(=O)O)c(=O)c2cc(F)c(N3CCNCC3)cc21` gave Vaccinia mCherry inactive, Pf growth 96h 1.6µM*, Pf growth 48h inconclusive and Vaccinia Venus -11%.
Screening O=C1c2ccccc2C2=Nc3ccccc3SC(c3cccc(F)c3)C12 (stereo not given) returned Vaccinia mCherry inconclusive, Pf growth 96h inconclusive, Pf growth 48h 0.59µM*, AMA1 RON2 block inconclusive and Vaccinia Venus inconclusive.
`Cc1ccc(N2CCN(c3nc4ccc(C)cc4n4nnnc34)CC2)c(C)c1` gave Vaccinia mCherry -8% and Vaccinia Venus -8%.
For CC(C)NC(=O)COc1ccc(S(=O)(=O)N2CCOCC2)cc1 the results were Vaccinia mCherry -15%, Pf growth 48h -3%, AMA1 RON2 block -5% and Vaccinia Venus -3%.
For CC(=O)c1ccc(OCC(O)CNCc2ccc3c(c2)OCO3)cc1 (stereo not given) the results were Vaccinia mCherry -8%, Pf growth 96h -27%, Pf growth 48h 2.6µM*, AMA1 RON2 block -7% and Vaccinia Venus -5%.
